Our source for the max response and Potency values is PubChem BioAssay (NCATS).

Several values for one entry are separate records, joined by “and”; a condition that tells them apart may be missing. Identical values can stand only once. Records with an inconclusive call do not appear. Values without a mark were called inactive. Activity calls are given as the source filed them. Calls come from the whole dose curve; as a rule, active = well fitted inhibition curve with a large enough effect; inconclusive = small, poorly fitted or top-dose-only effect; inactive = flat fitted curve, though single readings scatter. Where a SMILES comes first, the peptide text is derived from it. Bridges are numbered along the chain shown (N, C = ends). [ ]: non-standard residue; d: D form. The star is where a group is joined. ξ: configuration not given here. d(aThr) = C[C@@H](O)[C@@H](N)C(=O)O; ξThr(3R) = C[C@@H](O)C(N)C(=O)O; X3 = CC[C@@H](C)CCCCC(=O)*; dDab = NCC[C@@H](N)C(=O)O
% is set by controls: 0 for no effect and ±100 for the full control effect; potency is the fitted concentration of half-maximal effect.

The test has as its system KB-3-1. As to the kind of experiment: Cytotoxic Profiling of Annotated Libraries Using Quantitative High-Throughput Screening (AID 1296008). Note: nearly all actives have a fitted effect of over 60% in size. The conditions noted are these: Five cell lines viability, CellTiter-Glo ATP luminescence, 48-72 h; max response: stronger effect = lower value. The essentials:
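Compounds were pin-transferred onto cells and incubated 48 or 72 hr at 37 degree Celsius, 95% humidity. CellTiter-Glo was added, plates sat 10 min at room temperature, then ATP-coupled luminescence was imaged as the viability read-out.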
Consider `Cc1ccc(S(=O)(=O)NC(=O)N[C@@H](C)Cc2ccccc2)cc1`, for which the max response was 4.03%.
`O=c1[nH]c(=O)n([C@H]2C[C@H](O)[C@@H](CO)O2)cc1/C=C/Br`: the max response is 1.96%.
For the molecule `O=C1c2c(O)cccc2[C@H]([C@@H]2O[C@H](CO)[C@@H](O)[C@H](O)[C@H]2O)c2cc(CO)cc(O)c21`, the max response was 8.29%.
On the same count and under the same terms, with `CC(C)=CCC/C(C)=C/C=C/C(C)=C/C=C/C(C)=C/C=C/C=C(C)/C=C/C=C(C)/C=C/C=C(\C)CCC=C(C)C` the figure was -16.3%; with `C=CC[N+]1([C@H]2C[C@H]3[C@@H]4CC[C@H]5C[C@H](O)[C@@H](N6CCOCC6)C[C@]5(C)[C@H]4CC[C@]3(C)[C@H]2OC(C)=O)CCCC1`, 7.82%; with `C=CC1=C(C(=O)O)N2C(=O)[C@@H](NC(=O)/C(=N\O)c3csc(N)n3)[C@H]2SC1` (stereo in doubt), 5.78% and -12.7%.
`N#Cc1ccc2c(c1)N(CCCN1CCC(O)CC1)c1ccccc1S2`: the max response was 1.4%.
The same measure, in the same setting: in the case of `OCc1ccccc1` it was 7.88%; in that of `CSc1nc2cc(Oc3cccc(Cl)c3Cl)c(Cl)cc2[nH]1`, -1.84%.
Consider `Cc1c(C)c2c(c(C)c1OC(=O)CCC(=O)O)CC[C@@](C)(CCC[C@H](C)CCC[C@H](C)CCCC(C)C)O2`, for which the max response was 3.34%.
Consider `CCCCC[C@H](O)/C=C/[C@@H]1[C@H]2C/C(=C/CCCC(=O)O)O[C@H]2C[C@H]1O`, for which the max response was 11.9%.
Regarding `CC1=CC(=C(c2ccc(N)cc2)c2ccc(N)cc2)C=CC1=N`, the Potency was 10.3 µM (active).
Consider `CC1(C)[C@H]2CC[C@]1(C)[C@H](O)C2`, for which the max response is -0.648%.
On to `C=C1c2c(Cl)ccc(O)c2C(O)=C2C(=O)[C@]3(O)C(O)=C(C(N)=O)C(=O)[C@@H](N(C)C)[C@@H]3[C@@H](O)[C@H]12`, for which the max response was 7.79%.
As for `O=[N+]([O-])c1c(Cl)cccc1-c1c[nH]cc1Cl`, the max response was 2.84%.
With `CO[C@H]1C[C@H](O[C@@H]2/C(C)=C/C[C@@H]3C[C@@H](C[C@]4(CC[C@H](C)[C@@H](C5CCCCC5)O4)O3)OC(=O)[C@@H]3C=C(C)/C(=N/O)[C@H]4OC/C(=C\C=C\[C@@H]2C)[C@]43O)O[C@@H](C)[C@@H]1O`, the max response is -1.21%.
Turning to `N[C@H](CC(=O)O)C(=O)O`, the max response was 11.5%.
Still for that read-out and setting: with `OC/C=C/c1ccccc1` the figure was -5.63%; with `CC/C=C\C/C=C\C/C=C\C/C=C\C/C=C\C/C=C\CCC(=O)O`, 0.95%; with `CC(C)CN(C[C@@H](OP(=O)(O)O)[C@H](Cc1ccccc1)NC(=O)O[C@H]1CCOC1)S(=O)(=O)c1ccc(N)cc1`, 1.96%.
In the case of `CCN(CC)CCOC(=O)c1cccnc1`, the max response was 21.6%.
In the case of `NCCO/C=C/[C@H](N)C(=O)O`, the max response is 0.921%.
In the case of `OB(O)O`, the max response is -9%.
For `Cn1cc(NC(=O)c2cc(NC(=O)c3cc(NC=O)cn3C)cn2C)cc1C(=O)NCCC(=N)N`, the max response is 2.85%.
In the case of `OCCOCCOCCO`, the max response is -12.6%.
Consider `CC(C)(C)CC(C)(C)c1ccc(OCCO)cc1`, for which the max response was -16.2%.
`O=C(O)/C=C/c1ccccc1`: the max response is 5.56%.
For `CC[C@@]1([C@@H]2O[C@@H]([C@H]3O[C@@](O)(CO)[C@H](C)C[C@@H]3C)C[C@@H]2C)CC[C@H]([C@]2(C)CC[C@]3(C[C@H](O)[C@@H](C)[C@@H]([C@@H](C)[C@@H](OC)[C@H](C)C(=O)O)O3)O2)O1` (stereo in doubt), the max response was -18.2%.
`CC(=O)[C@H]1CC[C@H]2[C@@H]3C=CC4=CC(=O)CC[C@@]4(C)[C@H]3CC[C@]12C`: the max response is -2.63%.
For `Cc1ncc[nH]1`, the max response was 3.25%.
The same measure, in the same setting: in the case of `CC(C)CCCCCCc1ccc(O)cc1` it was -10.4%; in that of `COC(=O)[C@@H](N)CS`, -3.99%.
In the case of `CC[C@@H](C)CCCCC(=O)N[C@H](CCN)C(=O)N[C@@H](C(=O)N[C@H](CCN)C(=O)N[C@@H]1CCNC(=O)C([C@@H](C)O)NC(=O)[C@@H](CCN)NC(=O)[C@@H](CCN)NC(=O)[C@@H](CC(C)C)NC(=O)[C@@H](Cc2ccccc2)NC(=O)[C@@H](CCN)NC1=O)[C@@H](C)O` (stereo partly drawn) (X3-[dDab][d(aThr)][dDab][dDab][dDab][dF][dL][dDab][dDab][ξThr(3R)]; lactam 4-C), the max response is 15.7%.
With `C[C@]12CCC(=O)C[C@@H]1CC[C@@H]1[C@@H]2CC[C@]2(C)C=CC[C@@H]12`, the max response is -14.2%.
For `NC[C@@H]1O[C@H](O[C@H]2[C@@H](O)[C@H](O[C@@H]3[C@@H](O)[C@H](N)C[C@H](N)[C@H]3O[C@H]3O[C@H](CO)[C@@H](O)[C@H](O)[C@H]3N)O[C@@H]2CO)[C@H](N)[C@@H](O)[C@@H]1O`, the max response was 5.13%.
As to `CCCC1C(=O)N2C(N(C)C)=Nc3ccc(C)cc3N2C1=O` (stereo not given), the max response is -2.47%.
Same read-out and setting: with `CC(C)(C)c1ccc2c(S(=O)(=O)O)c(C(C)(C)C)ccc2c1` the figure was 3.96%; with `CCN(CC)CCCC(C)Nc1cc(/C=C/c2ccccc2Cl)nc2cc(Cl)ccc12` (stereo not given), 0.54%; with `CC1CCC(NC(=O)N(CCCl)N=O)CC1` (stereo not given), 8.06%.
For `O=C(CCCCCCCCCCCCC1CCCC1)Nc1ccc(S(=O)(=O)c2ccc(NC(=O)CCCCCCCCCCCCC3CCCC3)cc2)cc1`, the max response is 4.77%.
